Data as given in PubChem BioAssay (EPA / NIEHS).
Activity calls are given as the source filed them. The calls were made as follows: active = hit-call score of the fitted dose curve at least 0.9, where 1 is the maximum; inactive = score below 0.9.

target: Retinoic acid receptor alpha (Homo sapiens) (UniProt P10276); experiment: ATG_DR5_RAR_CIS: Attagene CIS-FACTORIAL HepG2 Assay for human Retinoic Acid Receptor Alpha (RARE), DR5 submotif (AID 2282934); conditions: HepG2 Attagene cis-factorial RARE DR5 reporter, mRNA; actives raise or lower the signal;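 as to AC50: reporter responds to endogenous RAR alpha beta and gamma in HepG2 not RARA alone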
Outline: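 After 24 h of chemical exposure, transiently transfected HepG2 cells were lysed for total RNA; the DR5-regulated reporter transcript was quantified via RT-PCR and capillary electrophoresis, with activity fitted bidirectionally against DMSO.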

Sequence of Retinoic acid receptor alpha (Homo sapiens) (P10276 whole entry, looked up): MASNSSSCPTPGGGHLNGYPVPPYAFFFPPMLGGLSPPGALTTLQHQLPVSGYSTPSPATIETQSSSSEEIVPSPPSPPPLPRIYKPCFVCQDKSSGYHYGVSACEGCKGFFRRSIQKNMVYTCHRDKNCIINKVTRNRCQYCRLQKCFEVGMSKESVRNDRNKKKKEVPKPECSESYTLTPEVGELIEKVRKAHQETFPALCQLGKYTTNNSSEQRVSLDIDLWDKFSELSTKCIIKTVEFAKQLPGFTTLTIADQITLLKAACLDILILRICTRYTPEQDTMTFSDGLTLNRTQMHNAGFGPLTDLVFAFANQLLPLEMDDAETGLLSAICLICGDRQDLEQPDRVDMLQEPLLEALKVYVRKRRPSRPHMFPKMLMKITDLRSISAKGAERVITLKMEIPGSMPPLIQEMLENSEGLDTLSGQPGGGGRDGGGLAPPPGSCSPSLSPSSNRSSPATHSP

Compound | outcome | AC50
CCCSP(=S)(OCC)Oc1ccc(SC)cc1 (stereo unspecified) | inactive | –
COCC(=O)N(c1c(C)cccc1C)[C@H](C)C(=O)OC | inactive | –
Cc1cc(C)cc(C)c1 | inactive | –
CCOP(=S)(OCC)SCSc1cc(Cl)ccc1Cl | inactive | –
C=CC(=O)[O][Sn]([CH2]CCC)([CH2]CCC)[CH2]CCC | – | 0.0229 µM (active)
Cc1cccc(OP(=O)(Oc2cccc(C)c2)Oc2cccc(C)c2)c1 | inactive | –
C1CN2CCN1CC2 | inactive | –
COc1ccc([N+](=O)[O-])cc1O | inactive | –
CCC[N+](CCC)(CCC)CCC | inactive | –
O=NN1CCOCC1 | inactive | –
CCOP(=S)(OCC)SCS(=O)(=O)C(C)(C)C | inactive | –
CC(c1ccc(O)cc1)c1ccc(O)cc1 | inactive | –
COc1nn(C(=O)NS(=O)(=O)c2ccccc2OC(F)(F)F)c(=O)n1C | inactive | –
CC(C)[N+](=O)[O-] | inactive | –
C=C(C)[C@@H]1CC=C(C=O)CC1 | inactive | –
CC1CC(=O)O1 (stereo unspecified) | inactive | –

Compound | outcome | AC50
Brc1ccc(Br)cc1 | inactive | –
CC(C)O.CC(C)O.OCCN(CCO)CCO.OCCN(CCO)CCO.[Ti] | inactive | –
CCCCCCCCCCCCCl | inactive | –
CCOc1cc(C=O)ccc1O | inactive | –
O=S(=O)(C(Cl)(Cl)Cl)C(Cl)(Cl)Cl | inactive | –
O=C(N[C@H]1CN2CCC1CC2)c1ccc2c(c1)OCCO2 | inactive | –
O=C(Cc1ccccc1)OCCc1ccccc1 | inactive | –
OCCN(CCO)CCO | inactive | –
OC[C@@H](O)[C@H]1O[C@@H]2O[C@H](C(Cl)(Cl)Cl)O[C@@H]2[C@H]1O | inactive | –
OC(Cc1ccccc1Cl)(Cn1[nH]cnc1=S)C1(Cl)CC1 (stereo unspecified) | inactive | –
CCCCS(=O)(=O)Cl | inactive | –
CC1(C)[C@H](/C=C2\CCSC2=O)[C@@H]1C(=O)OCc1coc(Cc2ccccc2)c1 | inactive | –
C=CC(F)(C(F)(F)F)C(F)(F)C(F)(F)F (stereo unspecified) | inactive | –
O=C(CBr)c1ccc(O)cc1 | inactive | –
C#CCOC(=O)/C=C(C)/C=C/CC(C)CCCC(C)C (stereo unspecified) | inactive | –
CC(C)(C1CCC(O)CC1)C1CCC(O)CC1 (stereo unspecified) | inactive | –

target: Transcription factor E2F1 (Homo sapiens) (UniProt Q01094); experiment: ATG_E2F_CIS: Attagene CIS-FACTORIAL HepG2 Assay for human E2F Transcription Factor 1 (AID 2282935); conditions: HepG2 Attagene cis-reporter, E2F reporter RNA transcripts; actives raise or lower the signal
Outline: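 Measures reporter transcript levels via RT-PCR with capillary electrophoresis detection in HepG2 cells harboring cis-regulated reporter units; 24 h post-dose; bidirectional curve fitting with DMSO as baseline.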

Sequence of Transcription factor E2F1 (Homo sapiens) (Q01094 whole entry, looked up): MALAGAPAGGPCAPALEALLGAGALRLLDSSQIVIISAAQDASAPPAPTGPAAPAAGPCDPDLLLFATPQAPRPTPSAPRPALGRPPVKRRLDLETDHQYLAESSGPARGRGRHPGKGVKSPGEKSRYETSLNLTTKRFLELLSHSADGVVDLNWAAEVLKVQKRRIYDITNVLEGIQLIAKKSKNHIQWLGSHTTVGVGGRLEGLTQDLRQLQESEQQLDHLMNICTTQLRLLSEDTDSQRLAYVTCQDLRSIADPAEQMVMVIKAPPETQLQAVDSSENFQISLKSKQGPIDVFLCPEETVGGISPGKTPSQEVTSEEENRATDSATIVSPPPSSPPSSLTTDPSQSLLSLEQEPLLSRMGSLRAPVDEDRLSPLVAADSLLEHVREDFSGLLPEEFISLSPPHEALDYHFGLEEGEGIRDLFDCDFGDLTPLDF

Compound | outcome | AC50
CCCSP(=S)(OCC)Oc1ccc(SC)cc1 (stereo unspecified) | inactive | –
COCC(=O)N(c1c(C)cccc1C)[C@H](C)C(=O)OC | inactive | –
Cc1cc(C)cc(C)c1 | inactive | –
CCOP(=S)(OCC)SCSc1cc(Cl)ccc1Cl | inactive | –
C=CC(=O)[O][Sn]([CH2]CCC)([CH2]CCC)[CH2]CCC | inactive | –
N#CS | inactive | –
Cc1cccc(OP(=O)(Oc2cccc(C)c2)Oc2cccc(C)c2)c1 | inactive | –
C1CN2CCN1CC2 | inactive | –
COc1ccc([N+](=O)[O-])cc1O | inactive | –
CCC[N+](CCC)(CCC)CCC | inactive | –
O=c1nc(O)n(Cl)c(=O)n1Cl | inactive | –
O=NN1CCOCC1 | inactive | –
O=C(O)CC(O)(CC(=O)O)C(=O)O | inactive | –
CCOP(=S)(OCC)SCS(=O)(=O)C(C)(C)C | inactive | –
CC(c1ccc(O)cc1)c1ccc(O)cc1 | inactive | –
COc1nn(C(=O)NS(=O)(=O)c2ccccc2OC(F)(F)F)c(=O)n1C | inactive | –
CC(C)[N+](=O)[O-] | inactive | –
CC1(C)[C@H](C(=O)O[C@H](C#N)c2cccc(Oc3ccccc3)c2)[C@@H]1/C=C(\Cl)C(F)(F)F | inactive | –
C=C(C)[C@@H]1CC=C(C=O)CC1 | inactive | –
CC1CC(=O)O1 (stereo unspecified) | inactive | –

Compound | outcome | AC50
Brc1ccc(Br)cc1 | inactive | –
CC(C)O.CC(C)O.OCCN(CCO)CCO.OCCN(CCO)CCO.[Ti] | inactive | –
CCCCCCCCCCCCCl | inactive | –
CCOc1cc(C=O)ccc1O | inactive | –
O=S(=O)(C(Cl)(Cl)Cl)C(Cl)(Cl)Cl | – | 6.13 µM (active)
CC(C)(C)c1ccccc1O | inactive | –
O=C(N[C@H]1CN2CCC1CC2)c1ccc2c(c1)OCCO2 | inactive | –
O=C(Cc1ccccc1)OCCc1ccccc1 | inactive | –
OCCN(CCO)CCO | inactive | –
OC[C@@H](O)[C@H]1O[C@@H]2O[C@H](C(Cl)(Cl)Cl)O[C@@H]2[C@H]1O | inactive | –
Oc1c(Cl)cc(Cl)cc1Cl | inactive | –
C[N+](C)(C)Cc1ccccc1 | inactive | –
OC(Cc1ccccc1Cl)(Cn1[nH]cnc1=S)C1(Cl)CC1 (stereo unspecified) | inactive | –
CCCCS(=O)(=O)Cl | inactive | –
CC1(C)[C@H](/C=C2\CCSC2=O)[C@@H]1C(=O)OCc1coc(Cc2ccccc2)c1 | inactive | –
C=CC(F)(C(F)(F)F)C(F)(F)C(F)(F)F (stereo unspecified) | inactive | –
O=C(CBr)c1ccc(O)cc1 | inactive | –
C#CCOC(=O)/C=C(C)/C=C/CC(C)CCCC(C)C (stereo unspecified) | inactive | –
CC(C)(C1CCC(O)CC1)C1CCC(O)CC1 (stereo unspecified) | inactive | –
